± gives the standard deviation of the averaged measurements. Over roughly 33,000 sequences, “E-score (rank enrichment, -0.5 to 0.5)” has its median near -0.0043; the highest 2% begin near 0.24. For the sample, the highest values were picked, then their nearest neighbours and some sequences at random.
test system: 2Sp-muMax20 (muMax20 with two 2,6-bis(methyl)pyridine Cys staples); assay: PBM 8-mer E-score (E-score (rank enrichment, -0.5 to 0.5)); higher = stronger preferential binding
Method: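 Protein binding microarray (universal PBM chip covering all 10-mers in fixed probe flanks) with chemically synthesized human Max(13-93) bHLH-LZ analogs (not full-length Max) bearing noncanonical residues (hArg, Tha, Aib, Nle at 65) and aromatic Cys staples. Read-out per 8-mer (and its reverse complement): E-score (rank-based enrichment, -0.5 to 0.5) and Z-score of median probe intensity.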

**Q.** How did the “PBM 8-mer E-score” value turn out when CAATAAAC was run?
**A.** 0.137 ± 0.053

**Q.** Which “PBM 8-mer E-score” value does the source give for ATATATGA here?
**A.** 0.293 ± 0.049

**Q.** ACGAAAAG was tested. Which “PBM 8-mer E-score” value did it give?
**A.** 0.0249 ± 0.0051

**Q.** For ACATTCGG, which “PBM 8-mer E-score” value is on record?
**A.** -0.0311 ± 0.13

**Q.** CATTAAGA was tested. Which “PBM 8-mer E-score” value did it give?
**A.** 0.237 ± 0.056

**Q.** How did the “PBM 8-mer E-score” value turn out when CTCATGTA was run?
**A.** 0.0793 ± 0.033

**Q.** For AACCCAAA, which “PBM 8-mer E-score” value is on record?
**A.** 0.0422 ± 0.03

**Q.** With ATTGGGGG as the sequence, how does the “PBM 8-mer E-score” value read?
**A.** -0.0095 ± 0.0052

**Q.** For AGACCGTG, which “PBM 8-mer E-score” value is on record?
**A.** -0.2708 ± 0.0017

**Q.** How did the “PBM 8-mer E-score” value turn out when GATTAATC was run?
**A.** -0.0645 ± 0.077

**Q.** For ATGCATTG, which “PBM 8-mer E-score” value is on record?
**A.** 0.165 ± 0.0071

**Q.** With CCATATGC as the sequence, how does the “PBM 8-mer E-score” value read?
**A.** 0.134 ± 0.054

**Q.** Which “PBM 8-mer E-score” value does the source give for ACCAGGTA here?
**A.** -0.11 ± 0.012

**Q.** How did the “PBM 8-mer E-score” value turn out when CATATAAG was run?
**A.** 0.168 ± 0.061

**Q.** For CGAATCAA, which “PBM 8-mer E-score” value is on record?
**A.** 0.241 ± 0.054

**Q.** CACATTAC was tested. Which “PBM 8-mer E-score” value did it give?
**A.** 0.2476 ± 0.0022

**Q.** Which “PBM 8-mer E-score” value does the source give for CGCGCGCG here?
**A.** 0.2 ± 0.077

**Q.** AGTCATAT was tested. Which “PBM 8-mer E-score” value did it give?
**A.** 0.24 ± 0.015

**Q.** With CAATATGA as the sequence, how does the “PBM 8-mer E-score” value read?
**A.** 0.189 ± 0.055

**Q.** CCTCCCCC was tested. Which “PBM 8-mer E-score” value did it give?
**A.** -0.0661 ± 0.021

**Q.** With TCGTACAA as the sequence, how does the “PBM 8-mer E-score” value read?
**A.** 0.1 ± 0.042

**Q.** How did the “PBM 8-mer E-score” value turn out when AGATAAAC was run?
**A.** 0.00083 ± 0.061

**Q.** With ATAAAAAC as the sequence, how does the “PBM 8-mer E-score” value read?
**A.** 0.116 ± 0.046

**Q.** Which “PBM 8-mer E-score” value does the source give for CAGCCCCA here?
**A.** 0.196 ± 0.033

**Q.** For AGACATAT, which “PBM 8-mer E-score” value is on record?
**A.** 0.249 ± 0.0045

**Q.** How did the “PBM 8-mer E-score” value turn out when ACGCATAT was run?
**A.** 0.333 ± 0.011

**Q.** For ACGCGTGA, which “PBM 8-mer E-score” value is on record?
**A.** 0.25 ± 0.0042

**Q.** With ATCACGTG as the sequence, how does the “PBM 8-mer E-score” value read?
**A.** 0.397 ± 0.047

**Q.** Which “PBM 8-mer E-score” value does the source give for CGCCTAGA here?
**A.** -0.246 ± 0.079

**Q.** How did the “PBM 8-mer E-score” value turn out when ACGGAGTC was run?
**A.** -0.0911 ± 0.056

**Q.** How did the “PBM 8-mer E-score” value turn out when CGTGGAAG was run?
**A.** 0.163 ± 0.035

**Q.** How did the “PBM 8-mer E-score” value turn out when CCACCCGG was run?
**A.** -0.213 ± 0.012

**Q.** How did the “PBM 8-mer E-score” value turn out when AAGGGGCT was run?
**A.** 0.271 ± 0.019

**Q.** Which “PBM 8-mer E-score” value does the source give for CGTTACGC here?
**A.** -0.173 ± 0.044

**Q.** Which “PBM 8-mer E-score” value does the source give for CCTACACG here?
**A.** -0.0918 ± 0.0064

**Q.** With AAACGGCT as the sequence, how does the “PBM 8-mer E-score” value read?
**A.** -0.108 ± 0.055

**Q.** Which “PBM 8-mer E-score” value does the source give for ACCATGCA here?
**A.** 0.187 ± 0.0036

**Q.** Which “PBM 8-mer E-score” value does the source give for ATTTGGGC here?
**A.** 0.119 ± 0.05

**Q.** Which “PBM 8-mer E-score” value does the source give for GTAAATAC here?
**A.** 0.0558 ± 0.018

**Q.** For AGCCTAAT, which “PBM 8-mer E-score” value is on record?
**A.** 0.0715 ± 0.12

**Q.** For AATAATGT, which “PBM 8-mer E-score” value is on record?
**A.** 0.241 ± 0.044

**Q.** How did the “PBM 8-mer E-score” value turn out when GATGAATA was run?
**A.** 0.201 ± 0.093

**Q.** How did the “PBM 8-mer E-score” value turn out when ATTAGGTA was run?
**A.** 0.0384 ± 0.028

**Q.** With GGTAGCAA as the sequence, how does the “PBM 8-mer E-score” value read?
**A.** 0.163 ± 0.004

**Q.** Which “PBM 8-mer E-score” value does the source give for CATGTACC here?
**A.** -0.115 ± 0.026

**Q.** Which “PBM 8-mer E-score” value does the source give for ATATAGTA here?
**A.** 0.231 ± 0.019

**Q.** ACGTGTGG was tested. Which “PBM 8-mer E-score” value did it give?
**A.** 0.156 ± 0.026

**Q.** For ACTTTCCC, which “PBM 8-mer E-score” value is on record?
**A.** -0.0248 ± 0.091

**Q.** Which “PBM 8-mer E-score” value does the source give for TAGGGACA here?
**A.** -0.0107 ± 0.063

**Q.** ACACGCGA was tested. Which “PBM 8-mer E-score” value did it give?
**A.** 0.211 ± 0.037

**Q.** For AATATATG, which “PBM 8-mer E-score” value is on record?
**A.** 0.303 ± 0.0091

**Q.** CACGGACA was tested. Which “PBM 8-mer E-score” value did it give?
**A.** -0.212 ± 0.011

**Q.** With CAAGGCCG as the sequence, how does the “PBM 8-mer E-score” value read?
**A.** -0.065 ± 0.016

**Q.** With AACTTTAA as the sequence, how does the “PBM 8-mer E-score” value read?
**A.** 0.0575 ± 0.063

**Q.** Which “PBM 8-mer E-score” value does the source give for GATGCAGC here?
**A.** 0.0324 ± 0.041

**Q.** Which “PBM 8-mer E-score” value does the source give for AATGTACA here?
**A.** 0.0795 ± 0.02

**Q.** Which “PBM 8-mer E-score” value does the source give for ACCTCCCA here?
**A.** -0.071 ± 0.0025

**Q.** Which “PBM 8-mer E-score” value does the source give for CTCTCAAA here?
**A.** -0.015 ± 0.005

**Q.** For AACCCCCA, which “PBM 8-mer E-score” value is on record?
**A.** -0.297 ± 0.061

**Q.** For TCAGGTCA, which “PBM 8-mer E-score” value is on record?
**A.** -0.126 ± 0.038

**Q.** For CAAAACTA, which “PBM 8-mer E-score” value is on record?
**A.** 0.103 ± 0.013

**Q.** How did the “PBM 8-mer E-score” value turn out when AAACAATA was run?
**A.** 0.101 ± 0.046

**Q.** Which “PBM 8-mer E-score” value does the source give for ACCGATCA here?
**A.** -0.0856 ± 0.019

**Q.** How did the “PBM 8-mer E-score” value turn out when TCTTATAA was run?
**A.** 0.193 ± 0.04

**Q.** With GACGCGAC as the sequence, how does the “PBM 8-mer E-score” value read?
**A.** -0.108 ± 0.084

**Q.** Which “PBM 8-mer E-score” value does the source give for GCATGATA here?
**A.** 0.226 ± 0.0026

**Q.** With GTATGCAC as the sequence, how does the “PBM 8-mer E-score” value read?
**A.** 0.075 ± 0.08

**Q.** How did the “PBM 8-mer E-score” value turn out when CTACATAA was run?
**A.** 0.122 ± 0.021

**Q.** AAAAATTA was tested. Which “PBM 8-mer E-score” value did it give?
**A.** 0.116 ± 0.052

**Q.** How did the “PBM 8-mer E-score” value turn out when AGCACGCA was run?
**A.** 0.00395 ± 0.075

**Q.** How did the “PBM 8-mer E-score” value turn out when GACACTCA was run?
**A.** -0.155 ± 0.12

**Q.** Which “PBM 8-mer E-score” value does the source give for AAACAGAC here?
**A.** 0.143 ± 0.097

**Q.** With GGGGAAGA as the sequence, how does the “PBM 8-mer E-score” value read?
**A.** 0.0842 ± 0.0073

**Q.** ACAATAAG was tested. Which “PBM 8-mer E-score” value did it give?
**A.** 0.1254 ± 0.001

**Q.** GACGTGCC was tested. Which “PBM 8-mer E-score” value did it give?
**A.** -0.0934 ± 0.065

**Q.** Which “PBM 8-mer E-score” value does the source give for CTTATCAC here?
**A.** 0.00992 ± 0.026

**Q.** Which “PBM 8-mer E-score” value does the source give for CATGATAA here?
**A.** 0.267 ± 0.065

**Q.** For ACGCTTCA, which “PBM 8-mer E-score” value is on record?
**A.** 0.0519 ± 0.091

**Q.** Which “PBM 8-mer E-score” value does the source give for GAGACCCA here?
**A.** -0.1 ± 0.07

**Q.** With TAAATGCA as the sequence, how does the “PBM 8-mer E-score” value read?
**A.** 0.238 ± 0.1

**Q.** ATAATCAA was tested. Which “PBM 8-mer E-score” value did it give?
**A.** 0.0608 ± 0.095

**Q.** CATTTAAA was tested. Which “PBM 8-mer E-score” value did it give?
**A.** 0.239 ± 0.026

**Q.** Which “PBM 8-mer E-score” value does the source give for GAATAATA here?
**A.** 0.0134 ± 0.025

**Q.** TATAAATA was tested. Which “PBM 8-mer E-score” value did it give?
**A.** 0.203 ± 0.1

**Q.** For AAATAGAT, which “PBM 8-mer E-score” value is on record?
**A.** 0.227 ± 0.023

**Q.** How did the “PBM 8-mer E-score” value turn out when AAGCTGAC was run?
**A.** -0.0135 ± 0.013

Source: the supplement of paper PMC12636033
